Reference: the supplement of paper PMC11732987, “Enantioselective OTUD7B fragment discovery through chemoproteomics screening and high-throughput optimisation” (Communications Chemistry, 2025)

Legend:
Test in all cases: log2 ratio of Biotin-Ahx-Ub-VS probe labelling (fragment/DMSO); higher = less target engagement (more negative = stronger competition), active = hit call of the paper (q ≤ 0.05, log2 ratio ≤ -1)
Conditions in all cases: compound concentration: 200 uM; treatment time: 3 h
USP19 = biological target: T1, USP19 (UniProt O94966)
T1 sequence (whole entry): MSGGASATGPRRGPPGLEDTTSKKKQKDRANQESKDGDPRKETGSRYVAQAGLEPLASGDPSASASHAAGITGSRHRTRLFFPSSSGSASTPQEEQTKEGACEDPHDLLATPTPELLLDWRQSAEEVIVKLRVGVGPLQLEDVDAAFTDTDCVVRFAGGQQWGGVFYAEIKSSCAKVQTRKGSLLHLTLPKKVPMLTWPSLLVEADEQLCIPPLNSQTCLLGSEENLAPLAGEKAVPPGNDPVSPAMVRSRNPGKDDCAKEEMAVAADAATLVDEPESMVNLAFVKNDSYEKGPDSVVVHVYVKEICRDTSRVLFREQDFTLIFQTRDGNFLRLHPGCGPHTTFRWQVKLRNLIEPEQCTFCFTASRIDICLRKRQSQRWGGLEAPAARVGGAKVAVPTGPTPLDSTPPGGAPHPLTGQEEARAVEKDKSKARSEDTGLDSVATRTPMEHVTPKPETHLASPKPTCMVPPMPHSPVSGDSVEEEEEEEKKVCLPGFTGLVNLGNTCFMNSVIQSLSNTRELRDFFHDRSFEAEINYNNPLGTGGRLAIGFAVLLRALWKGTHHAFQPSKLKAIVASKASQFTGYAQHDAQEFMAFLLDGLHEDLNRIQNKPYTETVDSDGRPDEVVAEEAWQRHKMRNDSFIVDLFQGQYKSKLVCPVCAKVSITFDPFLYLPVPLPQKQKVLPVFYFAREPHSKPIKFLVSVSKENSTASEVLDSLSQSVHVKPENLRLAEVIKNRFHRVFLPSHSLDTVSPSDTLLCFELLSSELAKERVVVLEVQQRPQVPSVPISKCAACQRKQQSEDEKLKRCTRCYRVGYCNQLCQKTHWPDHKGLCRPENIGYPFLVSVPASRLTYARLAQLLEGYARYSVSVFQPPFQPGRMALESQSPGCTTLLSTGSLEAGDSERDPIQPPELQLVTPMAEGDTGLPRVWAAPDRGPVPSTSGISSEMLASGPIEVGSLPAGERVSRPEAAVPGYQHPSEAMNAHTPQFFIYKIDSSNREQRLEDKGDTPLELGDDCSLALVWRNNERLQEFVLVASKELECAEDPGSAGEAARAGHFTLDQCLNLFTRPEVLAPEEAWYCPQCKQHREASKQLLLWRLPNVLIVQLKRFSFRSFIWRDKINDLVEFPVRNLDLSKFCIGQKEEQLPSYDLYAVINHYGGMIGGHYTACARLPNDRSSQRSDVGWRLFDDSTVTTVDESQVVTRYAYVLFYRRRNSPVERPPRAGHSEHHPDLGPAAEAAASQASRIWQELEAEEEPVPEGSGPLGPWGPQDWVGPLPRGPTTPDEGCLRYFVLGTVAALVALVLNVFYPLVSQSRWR
How it was run: (§1)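 HEK293T lysate (495 µg per sample, in Tris/CHAPS/IGEPAL buffer with protease inhibitors) was exposed in triplicate for 3 h to fragment at 200 µM or to vehicle, then to Biotin-Ahx-Ub-VS at 0.5 µM final for 1 h. Labelled DUBs were enriched on NeutrAvidin, digested with LysC and trypsin, and analysed by diaPASEF LC-MS/MS. Spectronaut label-free quantities were normalised to the global median, and values are average log2 ratios of fragment over vehicle from an unpaired t-test. Only proteins with ≥2 unique peptides were used.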

USP22 = biological target: T2, USP22 (UniProt Q9UPT9)
T2 sequence (whole entry): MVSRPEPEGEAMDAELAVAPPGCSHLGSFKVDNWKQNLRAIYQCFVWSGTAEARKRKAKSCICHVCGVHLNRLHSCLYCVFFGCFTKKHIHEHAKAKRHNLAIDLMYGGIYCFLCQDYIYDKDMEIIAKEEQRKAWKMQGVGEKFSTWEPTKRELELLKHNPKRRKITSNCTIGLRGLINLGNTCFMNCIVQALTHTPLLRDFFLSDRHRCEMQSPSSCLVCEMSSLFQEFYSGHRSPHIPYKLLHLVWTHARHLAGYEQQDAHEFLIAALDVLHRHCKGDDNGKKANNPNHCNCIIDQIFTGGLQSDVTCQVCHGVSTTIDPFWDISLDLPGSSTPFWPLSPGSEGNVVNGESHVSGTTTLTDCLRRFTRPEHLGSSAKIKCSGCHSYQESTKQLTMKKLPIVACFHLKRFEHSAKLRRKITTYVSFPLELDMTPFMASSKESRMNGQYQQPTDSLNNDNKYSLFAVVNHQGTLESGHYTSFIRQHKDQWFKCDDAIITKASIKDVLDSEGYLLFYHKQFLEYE
How it was run: as §1

USP24 = USP24 (UniProt Q9UPU5)
How it was run: as §1

USP25 = biological target: T3, USP25 (UniProt Q9UHP3)
T3 sequence (whole entry): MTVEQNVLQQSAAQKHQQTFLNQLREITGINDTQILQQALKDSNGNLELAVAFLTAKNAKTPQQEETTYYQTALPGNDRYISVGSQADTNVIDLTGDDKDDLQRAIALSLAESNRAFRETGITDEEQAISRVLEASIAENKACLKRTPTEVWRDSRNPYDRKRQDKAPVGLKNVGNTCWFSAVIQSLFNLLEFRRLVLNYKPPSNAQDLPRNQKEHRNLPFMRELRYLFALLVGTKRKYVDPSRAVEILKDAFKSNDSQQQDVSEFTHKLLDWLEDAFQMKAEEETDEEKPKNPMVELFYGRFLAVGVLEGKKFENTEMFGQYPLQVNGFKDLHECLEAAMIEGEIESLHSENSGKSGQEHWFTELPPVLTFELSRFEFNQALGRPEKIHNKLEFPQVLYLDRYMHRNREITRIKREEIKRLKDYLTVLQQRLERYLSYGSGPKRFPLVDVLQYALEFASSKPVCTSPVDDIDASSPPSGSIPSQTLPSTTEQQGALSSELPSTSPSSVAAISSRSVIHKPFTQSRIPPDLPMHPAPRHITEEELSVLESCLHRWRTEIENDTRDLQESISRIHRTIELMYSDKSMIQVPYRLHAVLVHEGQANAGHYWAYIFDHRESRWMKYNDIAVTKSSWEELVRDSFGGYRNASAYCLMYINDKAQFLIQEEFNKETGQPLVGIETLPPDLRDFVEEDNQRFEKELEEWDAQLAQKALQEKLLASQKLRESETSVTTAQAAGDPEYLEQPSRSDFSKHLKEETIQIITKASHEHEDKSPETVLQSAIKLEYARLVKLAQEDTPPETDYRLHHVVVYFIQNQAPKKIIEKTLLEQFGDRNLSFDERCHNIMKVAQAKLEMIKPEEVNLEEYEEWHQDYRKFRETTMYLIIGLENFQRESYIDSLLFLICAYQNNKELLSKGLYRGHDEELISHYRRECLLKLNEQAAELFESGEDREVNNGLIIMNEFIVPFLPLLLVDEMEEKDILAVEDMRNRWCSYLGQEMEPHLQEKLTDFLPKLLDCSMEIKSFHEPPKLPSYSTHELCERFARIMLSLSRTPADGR
How it was run: as §1

USP28 = biological target: T4, USP28 (UniProt Q96RU2)
T4 sequence (whole entry): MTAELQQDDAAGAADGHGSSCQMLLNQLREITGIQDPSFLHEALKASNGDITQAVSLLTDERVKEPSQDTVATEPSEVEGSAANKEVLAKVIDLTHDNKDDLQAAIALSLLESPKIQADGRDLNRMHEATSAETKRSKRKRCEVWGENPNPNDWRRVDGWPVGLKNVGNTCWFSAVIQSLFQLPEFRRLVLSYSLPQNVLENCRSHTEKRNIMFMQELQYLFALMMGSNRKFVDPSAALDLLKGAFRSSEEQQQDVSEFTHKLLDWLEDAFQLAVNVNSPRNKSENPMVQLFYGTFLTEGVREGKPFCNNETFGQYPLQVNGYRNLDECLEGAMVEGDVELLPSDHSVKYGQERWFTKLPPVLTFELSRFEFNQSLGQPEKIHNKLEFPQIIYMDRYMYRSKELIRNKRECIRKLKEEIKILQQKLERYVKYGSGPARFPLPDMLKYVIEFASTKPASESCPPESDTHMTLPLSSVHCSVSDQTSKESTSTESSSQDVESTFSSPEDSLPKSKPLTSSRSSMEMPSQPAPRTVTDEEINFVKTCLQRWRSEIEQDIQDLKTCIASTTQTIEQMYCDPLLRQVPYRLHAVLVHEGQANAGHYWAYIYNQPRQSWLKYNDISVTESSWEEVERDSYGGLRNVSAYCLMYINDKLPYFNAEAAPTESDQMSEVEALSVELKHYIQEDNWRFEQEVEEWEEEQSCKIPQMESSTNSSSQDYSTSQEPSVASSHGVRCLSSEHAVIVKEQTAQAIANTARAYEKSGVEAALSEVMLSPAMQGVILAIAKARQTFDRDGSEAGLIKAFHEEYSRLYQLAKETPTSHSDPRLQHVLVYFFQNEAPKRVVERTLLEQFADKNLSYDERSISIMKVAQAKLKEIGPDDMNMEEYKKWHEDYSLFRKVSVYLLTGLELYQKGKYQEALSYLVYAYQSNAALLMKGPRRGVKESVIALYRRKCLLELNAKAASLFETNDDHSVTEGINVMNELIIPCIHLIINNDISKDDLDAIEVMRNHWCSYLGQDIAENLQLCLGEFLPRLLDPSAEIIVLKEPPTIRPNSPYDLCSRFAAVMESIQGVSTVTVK
How it was run: as §1

Measured: log2 ratio of Biotin-Ahx-Ub-VS probe labelling

Sequence of USP24 (Q9UPU5 whole entry): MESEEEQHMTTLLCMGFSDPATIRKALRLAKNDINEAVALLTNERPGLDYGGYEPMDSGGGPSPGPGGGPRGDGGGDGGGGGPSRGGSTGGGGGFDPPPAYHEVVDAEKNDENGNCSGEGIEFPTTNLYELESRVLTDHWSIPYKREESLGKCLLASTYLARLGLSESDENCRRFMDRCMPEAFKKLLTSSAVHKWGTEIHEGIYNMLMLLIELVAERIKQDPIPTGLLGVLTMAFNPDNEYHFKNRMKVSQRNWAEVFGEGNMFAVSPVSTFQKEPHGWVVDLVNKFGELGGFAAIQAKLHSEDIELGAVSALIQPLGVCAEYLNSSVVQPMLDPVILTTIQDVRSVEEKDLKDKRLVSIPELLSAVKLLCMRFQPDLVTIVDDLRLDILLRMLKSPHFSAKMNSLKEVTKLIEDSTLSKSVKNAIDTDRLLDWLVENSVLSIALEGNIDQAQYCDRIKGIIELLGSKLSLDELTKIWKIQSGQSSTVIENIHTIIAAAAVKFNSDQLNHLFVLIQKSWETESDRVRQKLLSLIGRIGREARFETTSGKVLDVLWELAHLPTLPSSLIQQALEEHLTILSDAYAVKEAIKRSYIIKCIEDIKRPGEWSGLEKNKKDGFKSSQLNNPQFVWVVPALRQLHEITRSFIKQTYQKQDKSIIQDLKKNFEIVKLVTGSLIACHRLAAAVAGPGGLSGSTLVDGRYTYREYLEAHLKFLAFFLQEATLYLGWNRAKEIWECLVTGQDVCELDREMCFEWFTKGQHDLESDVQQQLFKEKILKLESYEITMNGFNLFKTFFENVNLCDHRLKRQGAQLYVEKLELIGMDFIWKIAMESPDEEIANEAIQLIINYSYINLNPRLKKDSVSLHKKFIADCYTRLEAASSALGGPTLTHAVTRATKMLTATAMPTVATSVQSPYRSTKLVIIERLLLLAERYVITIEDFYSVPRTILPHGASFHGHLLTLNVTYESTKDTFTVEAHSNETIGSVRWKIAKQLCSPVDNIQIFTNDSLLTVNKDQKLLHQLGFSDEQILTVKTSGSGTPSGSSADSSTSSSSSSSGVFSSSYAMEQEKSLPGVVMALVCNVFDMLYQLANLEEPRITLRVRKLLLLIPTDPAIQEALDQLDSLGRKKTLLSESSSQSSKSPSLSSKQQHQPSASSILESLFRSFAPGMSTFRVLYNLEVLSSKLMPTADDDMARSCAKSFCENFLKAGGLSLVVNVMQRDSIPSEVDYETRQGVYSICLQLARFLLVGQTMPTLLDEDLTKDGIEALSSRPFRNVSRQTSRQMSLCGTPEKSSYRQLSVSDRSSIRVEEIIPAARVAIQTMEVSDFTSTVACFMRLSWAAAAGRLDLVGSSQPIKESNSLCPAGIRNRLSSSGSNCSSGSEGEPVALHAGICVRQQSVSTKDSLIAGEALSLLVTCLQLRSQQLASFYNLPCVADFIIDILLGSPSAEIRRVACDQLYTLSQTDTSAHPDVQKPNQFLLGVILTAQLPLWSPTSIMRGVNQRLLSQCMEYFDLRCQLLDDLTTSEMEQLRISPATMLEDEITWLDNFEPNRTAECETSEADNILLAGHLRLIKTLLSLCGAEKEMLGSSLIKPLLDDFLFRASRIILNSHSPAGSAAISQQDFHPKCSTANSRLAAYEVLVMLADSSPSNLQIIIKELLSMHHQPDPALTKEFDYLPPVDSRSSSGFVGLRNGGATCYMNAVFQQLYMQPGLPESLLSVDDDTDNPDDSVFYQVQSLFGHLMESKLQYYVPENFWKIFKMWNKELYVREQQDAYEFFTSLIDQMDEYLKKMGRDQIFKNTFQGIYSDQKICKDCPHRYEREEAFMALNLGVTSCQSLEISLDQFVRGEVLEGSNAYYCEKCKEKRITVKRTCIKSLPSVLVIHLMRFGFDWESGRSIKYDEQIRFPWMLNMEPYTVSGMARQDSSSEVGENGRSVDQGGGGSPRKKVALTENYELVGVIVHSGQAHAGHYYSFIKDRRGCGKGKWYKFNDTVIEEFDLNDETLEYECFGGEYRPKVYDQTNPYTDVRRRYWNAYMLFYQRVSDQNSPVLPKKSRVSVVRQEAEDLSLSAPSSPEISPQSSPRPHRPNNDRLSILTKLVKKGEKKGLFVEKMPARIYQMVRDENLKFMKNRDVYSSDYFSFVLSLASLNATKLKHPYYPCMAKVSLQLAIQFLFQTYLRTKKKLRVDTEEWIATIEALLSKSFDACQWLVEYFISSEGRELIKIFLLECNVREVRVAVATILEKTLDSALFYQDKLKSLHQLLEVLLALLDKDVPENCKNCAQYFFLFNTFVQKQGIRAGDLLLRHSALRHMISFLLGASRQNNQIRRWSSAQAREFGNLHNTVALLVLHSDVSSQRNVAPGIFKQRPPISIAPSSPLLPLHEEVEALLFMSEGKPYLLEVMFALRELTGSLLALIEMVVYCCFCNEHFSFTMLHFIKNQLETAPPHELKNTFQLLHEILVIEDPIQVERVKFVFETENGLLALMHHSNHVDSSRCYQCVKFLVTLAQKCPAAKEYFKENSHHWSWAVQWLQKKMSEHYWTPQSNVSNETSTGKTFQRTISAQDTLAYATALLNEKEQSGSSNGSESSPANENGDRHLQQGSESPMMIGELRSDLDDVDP

Cl.O=C(CCl)N1CCN(Cc2ccccc2)CC1
inactive: USP19 -0.21 | USP22 -0.403 | USP24 -0.611 | USP25 -0.226 | USP28 -0.511
